Structures are written as SMILES. Compounds without any hit were thinned out: in the full panel of roughly 79,000, 15% have a hit. Calls of active or inactive are those of the source. Cut-off read from the data, not from the text of the source: active = growth inhibition above about 70%; inactive = the rest.

The first experiment is described as follows: NCI Yeast Anticancer Drug Screen. Data for the sgs1 mgt1 strain (AID 161).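 Note: 0% = growth of cultures given vehicle only.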 To be noted: S. cerevisiae sgs1 mgt1 strain, at 50.0 µM, hits give high values. The essentials: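 Inhibition of yeast growth, normalised to vehicle-treated controls, is reported for a strain bearing genetic alterations in DNA damage repair.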
In the case of `O=C1C(c2ccccc2)=C(c2ccccc2)C(c2ccc(Cc3ccc(C4=C(c5ccccc5)C(=O)C(c5ccccc5)=C4c4ccccc4)cc3)cc2)=C1c1ccccc1`, the growth inhibition was 16.8% (inactive).
The same measure, in the same setting: then `O=C(Nc1ccccc1)NC1CCCC1`, with -1.8% (inactive).
The same measure, in the same setting: then `CCSC(SCC)C(SCC)C(OC(=O)c1ccccc1)C(OC(=O)c1ccccc1)C(COC(=O)c1ccccc1)OC(=O)c1ccccc1` (configuration not stated), with -14.4% (inactive).
The same measure, in the same setting: then `CCCCC1(C(=O)NC(=Nc2ccccc2)Nc2ccccc2)CCOC1=O` (configuration not stated), with -2.55% (inactive); and `N#CCC(=O)N/N=C1\C(=O)N(c2ccc(Cl)cc2)C(=O)C(=O)C1c1nc2ccccc2o1` (configuration not stated), with 0.4% (inactive).
`c1ccc(CCN2CCN=C2Cc2ccccc2)cc1`: the growth inhibition is 0.95% (inactive).
The same measure, in the same setting: then `CN(Cc1ccccc1)C(=O)/C=C/c1ccccc1`, with 26.4% (inactive); and `CCOC(=O)C1=C(c2ccccc2)OC(N)=C(C#N)C1c1ccccc1` (configuration not stated), with -17.6% (inactive); and `[N-]=[N+]=CC(=O)c1cc(-c2ccccc2)nc2c(-c3ccccc3)cccc12`, with 54% (inactive).
As to `NC(=O)N=P(c1ccccc1)(c1ccccc1)c1ccccc1`, the growth inhibition was -6% (inactive).
Still for that read-out and setting: then `CCCc1ccccc1[N+](=O)[O-]`, with -10.5% (inactive); and `O=[N+]([O-])c1ccc(N=Cc2ccccc2)cc1`, with 12.9% (inactive).
Still for that read-out and setting: then `COC(=O)C1=C(C(=O)OC)C2CCCOC2=C(C)C1` (configuration not stated), with -6.15% (inactive); and `CC(c1ccccc1)c1ccc2ccccc2c1C(=O)O` (configuration not stated), with 42.6% (inactive); and `Cc1nn(-c2nc(-c3ccccc3)cs2)c(C)c1C`, with -20.6% (inactive).
Still for that read-out and setting: then `Cc1nnc(N/N=C/c2ccccc2)n1/N=C\c1ccccc1`, with -5.8% (inactive).
As to `CCCCCCCCCCCCCCCCCC(N)=O`, the growth inhibition is 3.35% (inactive).
Still for that read-out and setting: then `COc1ccc(C)cc1Sc1ccc(C)cc1[N+](=O)[O-]`, with -3.2% (inactive); and `Oc1ccc(C=Nc2ccccc2)c(O)c1O`, with -4.9% (inactive); and `COc1ccc(CC(O)CN2CCC(CCN)CC2)cc1` (configuration not stated), with -12.2% (inactive).
For the compound `CC(=O)/C(=C/c1ccc(F)cc1)C(=O)CCN(C)C`, the growth inhibition was 20.9% (inactive).
Still for that read-out and setting: in the case of `CCOC(=O)CC(=O)c1cc(OC)c(OC)c(OC)c1` it was 8.4% (inactive).

A further experiment is described as follows: NCI Yeast Anticancer Drug Screen. Data for the cln2 rad14 strain (AID 165).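 Note: 0% = growth equal to vehicle treated cultures.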 The settings on record: S. cerevisiae cln2 rad14 strain, at 50.0 µM, hits give high values. The essentials:
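Growth of compound-exposed yeast (cln2 rad14 genotype) measured and expressed as inhibition relative to vehicle.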
Turning to `CCOc1ccc(NC(=O)C(=O)CC(=O)C2=C(C)Nc3ccccc3S2)cc1`, the growth inhibition is -2.25% (inactive).
Still for that read-out and setting: in the case of `CC(C)[C@@H](C)[C@@]1(C)C[C@@H]1[C@@H](C)[C@H]1CC[C@@H]([C@@H]2CC=C3C[C@@H](O)CC[C@]3(C)C2=O)[C@]1(C)CCO` it was -17.9% (inactive); in that of `COc1cc(C(=O)CCCC(=O)O)cc(OC)c1OC`, 5.85% (inactive).
`CCC(C)(O)CCc1ccccc1` (configuration not stated): the growth inhibition was 2.55% (inactive).
As to `Cc1cc(Cl)c(Cl)cc1NC(=O)c1c(Br)c(Br)c(Br)c(Br)c1C(=O)O`, the growth inhibition is -16.1% (inactive).
Same read-out and setting: in the case of `CC1CC=CCC1COB(OCC1CC=CCC1C)OCC1CC=CCC1C` (configuration not stated) it was 23.1% (inactive); in that of `COc1cc(C=O)c(-c2c(C=O)ccc3c2OCO3)c(OC)c1OC`, 18.1% (inactive).
Consider `CC(C)C1C(=O)CCCC1=O`, for which the growth inhibition is -12.9% (inactive).
With `O=C(O)C[C@H]1CCCCC12CCOC2=O` (some centres not stated), the growth inhibition is -18.6% (inactive).
Same read-out and setting: then `O=C1NC(C(=O)O)CC1O` (configuration not stated), with 14.2% (inactive); and `O=C1NCC2Cc3ccccc3C(c3ccccc3)=C12` (configuration not stated), with -6.15% (inactive).
On the same count and under the same terms, then `CCCCNc1cccc2ccccc12`, with -43.5% (inactive); and `O=C1NC(N2CCCC(CO)C2)=N/C1=C\c1cccs1` (configuration not stated), with 3.25% (inactive).
Turning to `COc1ccc2c(c1)[n+]([O-])c(/C(C)=N/NC(N)=S)c(C)[n+]2[O-]`, the growth inhibition was 11.4% (inactive).
On the same count and under the same terms, then `C[C@@H](O)c1nc(C(N)=O)cs1`, with -3.55% (inactive); and `CCOC(=O)C1SCCC1(C)O` (configuration not stated), with 16.8% (inactive).
Same read-out and setting: in the case of `COc1ccc(C)cc1NS(=O)(=O)c1ccccc1` it was -12.5% (inactive).
On to `O=C1CC[C@@H](C(=O)Nc2cccc3ccccc23)N1`, for which the growth inhibition is -24.4% (inactive).
On the same count and under the same terms, in the case of `O=C1C(c2ccccc2)=C(c2ccccc2)C(c2ccc(Cc3ccc(C4=C(c5ccccc5)C(=O)C(c5ccccc5)=C4c4ccccc4)cc3)cc2)=C1c1ccccc1` it was 14.6% (inactive); in that of `O=C(Nc1ccccc1)NC1CCCC1`, -5.5% (inactive).
Still for that read-out and setting: in the case of `CCSC(SCC)C(SCC)C(OC(=O)c1ccccc1)C(OC(=O)c1ccccc1)C(COC(=O)c1ccccc1)OC(=O)c1ccccc1` (configuration not stated) it was -5.3% (inactive); in that of `CCCCC1(C(=O)NC(=Nc2ccccc2)Nc2ccccc2)CCOC1=O` (configuration not stated), -11.9% (inactive).
Still for that read-out and setting: in the case of `N#CCC(=O)N/N=C1\C(=O)N(c2ccc(Cl)cc2)C(=O)C(=O)C1c1nc2ccccc2o1` (configuration not stated) it was 16.5% (inactive); in that of `c1ccc(CCN2CCN=C2Cc2ccccc2)cc1`, -32.8% (inactive); in that of `CN(Cc1ccccc1)C(=O)/C=C/c1ccccc1`, 2.85% (inactive).
For `CCOC(=O)C1=C(c2ccccc2)OC(N)=C(C#N)C1c1ccccc1` (configuration not stated), the growth inhibition is 7.6% (inactive).
The same measure, in the same setting: then `[N-]=[N+]=CC(=O)c1cc(-c2ccccc2)nc2c(-c3ccccc3)cccc12`, with 31.8% (inactive); and `NC(=O)N=P(c1ccccc1)(c1ccccc1)c1ccccc1`, with 7.75% (inactive).
Still for that read-out and setting: then `CCCc1ccccc1[N+](=O)[O-]`, with -4.35% (inactive); and `O=[N+]([O-])c1ccc(N=Cc2ccccc2)cc1`, with 3.75% (inactive); and `COC(=O)C1=C(C(=O)OC)C2CCCOC2=C(C)C1` (configuration not stated), with 41.2% (inactive).
For `CC(c1ccccc1)c1ccc2ccccc2c1C(=O)O` (configuration not stated), the growth inhibition was 82% (active).
The same measure, in the same setting: in the case of `Cc1nn(-c2nc(-c3ccccc3)cs2)c(C)c1C` it was 2.9% (inactive).
Turning to `Cc1nnc(N/N=C/c2ccccc2)n1/N=C\c1ccccc1`, the growth inhibition is 10.2% (inactive).
Same read-out and setting: then `CCCCCCCCCCCCCCCCCC(N)=O`, with -15.7% (inactive).
On the same count and under the same terms, then `COc1ccc(C)cc1Sc1ccc(C)cc1[N+](=O)[O-]`, with -27.5% (inactive); and `Oc1ccc(C=Nc2ccccc2)c(O)c1O`, with -7.25% (inactive); and `COc1ccc(CC(O)CN2CCC(CCN)CC2)cc1` (configuration not stated), with -47.9% (inactive).
Same read-out and setting: then `CC(=O)/C(=C/c1ccc(F)cc1)C(=O)CCN(C)C`, with 9.55% (inactive); and `CCOC(=O)CC(=O)c1cc(OC)c(OC)c(OC)c1`, with -75% (inactive).

For the origin of these results see PubChem BioAssay (NCI).
